Consider 13 molecules from PubChem BioAssay.

The nature of assay [1]: optical density shifts of acrAB sulA E. coli – strain DRC41, OD650, 48 h, E. coli filamentation inducer project, primary screen (AID 1152).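 Further: E. coli MC1000 strain DRC41 lacking acrAB efflux pump and sulA.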 To be noted: higher = more signal, called active from +8 up or from −8 down.
Assay [2] is described as follows: probe aLefty1 binding on compound microarray – biochemical, small-molecule microarray, 635/667 nm fluorescence, primary screen (AID 1153).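 Further: score merges spot fluorescence with signal-to-noise ratio from the scanned slide images.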 To be noted: higher = more signal.
Assay [3] can be described thus: plasmodial surface anion channel blockers, osmotic lysis – cell-based, P. falciparum Indochina, OD700, 1 h, primary screen (AID 1154). The conditions noted are these: P. falciparum Indochina infected RBC osmotic lysis, higher = more signal, called active from +8 up or from −8 down.
Assay [4] is described as follows: plasmodial surface anion channel blockers, osmotic lysis – cell-based, P. falciparum Indochina, OD700, 2 h, primary screen (AID 1155).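 Further: lysis reports solute entry through the parasite surface anion channel PSAC.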 To be noted: P. falciparum Indochina infected erythrocytes, higher = more signal, called active from +8 up or from −8 down.
Assay [5] is described as follows: changes in parasitized red cell lysis, either direction – P. falciparum Indochina, OD700, 3 h, PSAC antagonist project, primary screen (AID 1156). To be noted: P. falciparum-infected erythrocytes, osmotic lysis, higher = more signal, called active from +8 up or from −8 down.
Assay [6] in a line: plasmodial surface anion channel blockers, osmotic lysis – cell-based, P. falciparum Indochina, OD700, 18 h, primary screen (AID 1157). The conditions noted are these: P. falciparum Indochina infected erythrocytes, osmotic lysis OD700, 18 h; higher = more signal, called active from +8 up or from −8 down.
Assay [7] is described as follows: S6 kinase pathway phospho-S6 level changes – cell-based, A549, cytoblot, luminescence, serum-stimulated, primary screen (AID 1158).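 Further: serum-stimulated A549 lung adenocarcinoma cells; signal is phosphorylated S6 detected by cytoblot immunostaining with HRP secondary.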 The conditions noted are these: 5 h, higher = more signal.
For assay [8], the target named is NADPH oxidase 2 (Homo sapiens) (UniProt P04839). Kind of assay: compounds shifting NOX2 Amplex Red fluorescence – cell-based, HEK293-NOX2, PMA-stimulated, NOX inhibitor project, primary screen (AID 1159). Further: test concentration not given here. To be noted: 45 min, higher = more signal, called active from +8 up or from −8 down.
The target of assay [9] is NADPH oxidase 4 (Homo sapiens) (UniProt Q9NPH5). Kind of assay: compounds shifting NOX4 Amplex Red fluorescence – cell-based, HEK293-NOX4, tetracycline-induced, NOX inhibitor project, primary screen (AID 1160). The conditions noted are these: HEK293-NOX4, Amplex Red H2O2 fluorescence, 45 min; higher = more signal, called active from +8 up or from −8 down.
For assay [10], the target named is NADPH oxidase 5 (Homo sapiens) (UniProt Q96PH1). Kind of assay: compounds shifting NOX5 Amplex Red fluorescence – cell-based, HEK293-NOX5, NOX inhibitor project, primary screen (AID 1161). To be noted: HEK293-NOX5, ionomycin, 45 min, higher = more signal.

The source made the active and inactive calls.

Chain of NADPH oxidase 2 (Homo sapiens) (P04839 whole entry, looked up): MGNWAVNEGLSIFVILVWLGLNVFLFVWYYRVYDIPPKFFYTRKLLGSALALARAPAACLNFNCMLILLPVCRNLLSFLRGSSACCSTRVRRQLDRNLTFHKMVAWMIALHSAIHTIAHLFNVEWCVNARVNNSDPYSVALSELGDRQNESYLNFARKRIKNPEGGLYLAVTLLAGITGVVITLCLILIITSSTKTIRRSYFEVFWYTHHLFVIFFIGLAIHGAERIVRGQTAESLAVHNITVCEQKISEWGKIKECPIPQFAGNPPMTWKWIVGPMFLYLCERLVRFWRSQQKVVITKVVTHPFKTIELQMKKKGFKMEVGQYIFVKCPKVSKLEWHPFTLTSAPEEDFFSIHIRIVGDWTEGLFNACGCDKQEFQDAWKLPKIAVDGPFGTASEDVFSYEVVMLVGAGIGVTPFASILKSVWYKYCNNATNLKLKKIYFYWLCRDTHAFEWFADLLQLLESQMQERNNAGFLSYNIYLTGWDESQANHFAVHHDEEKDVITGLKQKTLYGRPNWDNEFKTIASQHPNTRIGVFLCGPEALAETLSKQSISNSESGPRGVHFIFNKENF
Chain of NADPH oxidase 4 (Homo sapiens) (Q9NPH5 whole entry, looked up): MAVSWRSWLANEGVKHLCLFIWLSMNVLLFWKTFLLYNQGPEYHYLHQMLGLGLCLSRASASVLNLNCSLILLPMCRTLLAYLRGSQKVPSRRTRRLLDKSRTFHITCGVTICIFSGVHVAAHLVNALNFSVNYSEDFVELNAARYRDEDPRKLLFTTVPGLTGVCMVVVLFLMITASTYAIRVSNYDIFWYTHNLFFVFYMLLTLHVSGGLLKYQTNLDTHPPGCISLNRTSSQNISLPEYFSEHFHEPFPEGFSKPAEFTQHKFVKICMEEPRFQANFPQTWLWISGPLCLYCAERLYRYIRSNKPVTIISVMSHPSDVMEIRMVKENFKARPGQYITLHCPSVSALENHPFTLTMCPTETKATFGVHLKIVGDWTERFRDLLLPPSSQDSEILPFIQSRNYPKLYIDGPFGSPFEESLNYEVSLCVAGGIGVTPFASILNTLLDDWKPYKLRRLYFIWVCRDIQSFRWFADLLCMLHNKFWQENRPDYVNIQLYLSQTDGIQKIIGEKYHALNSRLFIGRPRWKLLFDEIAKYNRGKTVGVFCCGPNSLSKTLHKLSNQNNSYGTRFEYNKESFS
Chain of NADPH oxidase 5 (Homo sapiens) (Q96PH1 whole entry, looked up): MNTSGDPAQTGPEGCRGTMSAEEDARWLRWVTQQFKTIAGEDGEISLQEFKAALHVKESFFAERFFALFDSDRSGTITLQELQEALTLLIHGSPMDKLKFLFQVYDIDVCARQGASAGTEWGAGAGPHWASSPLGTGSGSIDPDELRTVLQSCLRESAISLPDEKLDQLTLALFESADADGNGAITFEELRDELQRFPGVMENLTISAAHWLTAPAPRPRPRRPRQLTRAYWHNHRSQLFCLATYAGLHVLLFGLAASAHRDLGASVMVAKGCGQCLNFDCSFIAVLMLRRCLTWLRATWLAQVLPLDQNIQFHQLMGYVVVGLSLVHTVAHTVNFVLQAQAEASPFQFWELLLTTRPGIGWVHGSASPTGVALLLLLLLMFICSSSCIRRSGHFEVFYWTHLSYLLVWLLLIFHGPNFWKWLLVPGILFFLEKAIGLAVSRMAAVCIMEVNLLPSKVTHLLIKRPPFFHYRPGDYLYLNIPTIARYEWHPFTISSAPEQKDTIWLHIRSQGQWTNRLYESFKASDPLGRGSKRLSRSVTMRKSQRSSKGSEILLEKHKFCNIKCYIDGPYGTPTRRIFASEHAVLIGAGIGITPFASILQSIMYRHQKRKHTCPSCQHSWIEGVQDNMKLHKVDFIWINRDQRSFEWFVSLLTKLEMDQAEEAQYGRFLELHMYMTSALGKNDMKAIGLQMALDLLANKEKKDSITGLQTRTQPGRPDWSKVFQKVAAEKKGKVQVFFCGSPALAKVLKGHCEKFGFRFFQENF

In the case of `C[C@]1(C(=O)NCc2ccccc2)c2ccccc2C(=O)N(Cc2ccc(OC(F)(F)F)cc2)[C@H]1c1ccc(CO)cc1`, the z-score in assay [1] is 1.17 (inactive); in assay [3] it was 3.54 (inactive); in assay [4] it was -0.18 (inactive); in assay [5] it was -0.495 (inactive); in assay [6], -0.779 (inactive); in [7], 0.843. In addition, the z-score was -0.944 (inactive) in assay [8], -1.33 (inactive) in [9] and -0.499 in [10]. Further, the composite z-score in [2] is -0.142.

With `[N-]=[N+]=NCc1ccccc1C[C@]1(C(=O)NCC(O)CO)N=C(c2ccc(OCCCO)cc2)O[C@H]1c1ccccc1N=[N+]=[N-]` (stereo not given in full), the z-score in [1] is 0.801 (inactive); in assay [3] it was 31.1 (active); in assay [4], 32.2 (active); in [5], 2.92 (inactive); in assay [6] it was 3.93 (inactive); in assay [7], 0.828. Moreover, the values for the z-score in [8], in assay [9] and in assay [10] were -0.689 (inactive), -0.154 (inactive) and -1.77, respectively. In [2], this molecule returned a composite z-score of 0.12.

For the molecule `O=C1OCC=C[C@H]2OC34C=CCN(c5ccc(Cl)cc5)C(=O)[C@H]3N(CCCCCCO)C(=O)[C@@H]4[C@@H]12` (stereo not given in full), the z-score was 0.49 (inactive) in assay [1]; 1.73 (inactive) in assay [3]; 0.398 (inactive) in assay [4]; 0.497 (inactive) in assay [5]; 0.476 (inactive) in assay [6]; -0.243 in [7]. Besides, the z-score in assay [8] was 1.42 (inactive); in [9], -0.583 (inactive); in assay [10], 1.96. The composite z-score in assay [2] came to 0.135.

For `C=CCNC(=O)[C@@H]1[C@H]2C(=O)O[C@H](c3ccccc3)[C@H](c3ccccc3)N2[C@H](c2ccc(O)cc2)[C@@]12C(=O)N(C(=O)OCCOC)c1ccccc12`, the z-score in assay [1] is 0.808 (inactive); in assay [3] it was 1.35 (inactive); in assay [4], -0.27 (inactive); in assay [5] it was 0.123 (inactive); in assay [6] it was -1.08 (inactive); in [7], 1.64. The z-score in assay [8] was 0.818 (inactive); in assay [9], -0.913 (inactive); in [10] it was -2.08. Besides, in assay [2], the composite z-score is 0.149.

`COCCOC(=O)N1C(=O)[C@@]2(c3cc(C#CCCO)ccc31)[C@H](c1ccccc1OCCO)N1[C@H](c3ccccc3)[C@H](c3ccccc3)OC(=O)[C@H]1[C@@H]2C(=O)N1CCN(c2ncccn2)CC1`: the z-score in [1] is -0.33 (inactive); in assay [3], 2.52 (inactive); in assay [4], 1.32 (inactive); in assay [5], -0.293 (inactive); in [6], 0.708 (inactive); in assay [7], -0.262. In addition, the z-score in assay [8] was 1.22 (inactive); in assay [9], 1.05 (inactive); in assay [10], 1.16. The molecule further registered a composite z-score in [2] of 0.85.

In the case of `O=c1oc(-c2ccccc2)nc2cc(Br)ccc12`, the z-score was 0.311 (inactive) in assay [1]; 3.27 (inactive) in assay [3]; 0.635 (inactive) in assay [4]; -1.02 (inactive) in assay [5]; 0.845 (inactive) in assay [6]; -0.29 in [7]. In addition, the z-score in assay [8] was 0.377 (inactive); in assay [9] it was -0.138 (inactive); in assay [10], -0.291. Further, the composite z-score in assay [2] was -0.0099.

For `C=CCC(OC(C)=O)[C@@H]1[C@@H](N(Cc2cc3ccccc3o2)C(=O)c2ccc(C)cc2)c2cc(OCCCO)ccc2N1C(=O)c1ccc2ccccc2c1` (stereo not given in full), the z-score in [1] is 2.19 (inactive); in assay [3], 1.32 (inactive); in [4], 0.393 (inactive); in assay [5] it was -0.44 (inactive); in assay [6] it was 0.0878 (inactive); in assay [7] it was 0.147. Also, the z-score in [8] was 0.355 (inactive); in assay [9] it was 0.89 (inactive); in assay [10], 2.7. In assay [2], this molecule had a composite z-score of 0.168.

As to `C=CC(COC(C)=O)NS(=O)(=O)c1ccc(Br)cc1` (stereo not given), the z-score in assay [1] is -1.32 (inactive); in assay [3], 0.132 (inactive); in assay [4], -0.168 (inactive); in [5], -0.73 (inactive); in assay [6] it was -0.064 (inactive); in assay [7], 0.495. Moreover, the z-score is -0.334 (inactive) in assay [8], -0.0279 (inactive) in assay [9] and -0.377 in assay [10]. The molecule further displayed a composite z-score in assay [2] of 0.157.

Take `CCOC(=O)C[C@H]1[C@H](OC(=O)c2ccc(-c3ccccc3)cc2)[C@@H](NC(=O)c2ccc(-c3ccccc3)cc2)c2cc(OCCCO)ccc2N1C(=O)Cc1ccc(OC)cc1`: the z-score was -0.783 (inactive) in assay [1]; 11.4 (active) in assay [3]; 0.618 (inactive) in assay [4]; -0.397 (inactive) in assay [5]; 0.602 (inactive) in assay [6]; 0.491 in assay [7]. In addition, the z-score in assay [8] is -1.3 (inactive); in assay [9], 0.622 (inactive); in assay [10] it was -0.0798. In [2], this molecule gave a composite z-score of -0.0061.

Consider `CC(C)N1C(=O)C[C@@](C(=O)NCc2ccccc2)(c2ccc([N+](=O)[O-])cc2)[C@H]1c1ccc(CO)cc1`, for which the z-score in [1] was 1.05 (inactive); in assay [3], 1.58 (inactive); in assay [4] it was -0.273 (inactive); in assay [5] it was 1.03 (inactive); in assay [6], 0.449 (inactive); in [7], -0.081. Further, the values for the z-score in [8], in [9] and in assay [10] were -0.85 (inactive), -0.235 (inactive) and -1.72, respectively. Besides, the composite z-score in assay [2] is -0.409.

Turning to `COCC(=C=CC[C@@H](O)c1ccc(CO)o1)CCO`, the z-score is 2.61 (inactive) in assay [1]; 1.6 (inactive) in assay [3]; -0.908 (inactive) in assay [4]; -0.949 (inactive) in assay [5]; -1.11 (inactive) in assay [6]; 3.11 in [7]. For the same molecule, the z-score is -1.84 (inactive) in [8], -0.922 (inactive) in [9] and -1.06 in assay [10]. The composite z-score in [2] is -0.205.

Consider `O=C(O)[C@H]1C[C@H]2C(=O)NCC(=O)N2[C@H]1c1ccc(O)cc1`, for which the z-score in assay [1] was 1.55 (inactive); in assay [3], 2.81 (inactive); in assay [4] it was 0.898 (inactive); in assay [5] it was -2.6 (inactive); in [6] it was 0.276 (inactive); in assay [7] it was 0.586. For the same molecule, the z-score in assay [8] was -1.99 (inactive); in [9], -1.12 (inactive); in [10], -0.575. Further, the composite z-score in [2] was -0.0171.

`C=C(COC)/C(=C/C[C@H](OC(=O)c1ccncc1)c1cccc(OCCO)c1)c1cc(C(=O)OC)ccc1OC`: the z-score in [1] was 0.395 (inactive); in assay [3], 13.5 (active); in assay [4], 2.26 (inactive); in assay [5], 2.48 (inactive); in assay [6] it was 0.773 (inactive); in assay [7], -0.625. The z-score in assay [8] is 0.32 (inactive); in [9], 0.00792 (inactive); in [10], -1.51. For the same molecule, the composite z-score in [2] is 0.132.
